Only a selection was taken, and hits are over-represented in it overall.
Dicer processing – human Dicer pre-microRNA cleavage inhibition; z-score at 25 µM; 47,000 compounds, 6% hits; Q9UPY3; AID 1347074; cat-ELCCA pre-miR-21 Dicer processing, chemiluminescence; active compounds read high; in the data active = z-score above about 3, passing the limit was not always enough;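 note: plate controls were vehicle for no effect and no enzyme for full effect; higher signal means more uncleaved substrate so more Dicer inhibition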
The depositor's hits bear a star.

SMILES	Dicer processing
COc1ccc(OC)c(C2Nc3ccc(C)cc3-c3cc(C)nn32)c1 (configuration not stated)	-0.07
COc1cc(C2C(C#N)=C(C)NC3=C2C(=O)CCC3)cc(Cl)c1O (configuration not stated)	-0.58
O=C(O)CC1(CC(=O)Nc2ccc(F)cc2)CCCC1	0.81
COCCN1C(=O)C(=O)/C(=C(\O)c2ccc(OC)cc2)C12C(=O)N(C)c1ccccc12 (configuration not stated)	-0.25
CC1=C(C(=O)OCC2CCCO2)C(c2cc3c(cc2Br)OCO3)C2=C(CCCC2=O)N1 (configuration not stated)	1.3
CCOc1ccc(C2c3c(oc4ccccc4c3=O)C(=O)N2c2ccccn2)cc1 (configuration not stated)	2.1
COc1ccccc1Oc1ccc(C(F)(F)F)cc1NC(=O)c1sc2ccccc2c1Cl	-0.13
CC(C)c1ccc2oc(-c3ccc(N)cc3)nc2c1	2.5
Cc1ccc(-c2nnc3c4ccccc4c(C)nn23)cc1S(=O)(=O)NCc1ccccc1	2.8
Cc1cc(-c2nc(-c3ccc(Cl)cc3)cs2)no1	0.54
COC(=O)c1ccc(S(=O)(=O)N2CCCCCC2)n1C	0.18
O=[N+]([O-])c1ccc(Nc2ccccc2)nc1Nc1ccccc1	3
Cc1ccc2ccc(C(Nc3ccccn3)c3ccc(N(C)C)cc3)c(O)c2n1 (configuration not stated)	4.4*
O=C(C1=NOC2(C(=O)c3ccccc3C2=O)C1c1ccccc1)c1ccccc1 (configuration not stated)	3.9*
COC(=O)c1ccc(C2C(C(=O)OCc3ccccc3)=C(C)NC3=C2C(=O)CCC3)cc1 (configuration not stated)	-0.47
CC(C)N(Cc1ccc(N(C)C)cc1)S(=O)(=O)c1ccc(F)cc1	0.92
CSCCC1Oc2ccc(Br)cc2C2CC(c3ccccc3O)=NN12 (configuration not stated)	11*
Nc1nc(SCC(=O)NCCO)nc2sc3c(c12)CCCC3	1.3
COc1ccc(C(=O)Oc2ccc3c(=O)c(Oc4ccccc4Br)coc3c2)cc1OC	3.1*
O=C(Nc1nc2ccccc2c(=O)s1)c1ccco1	-0.49
NC(=O)C1CCN(C(=O)CN2C(=O)c3cccc4cccc2c34)CC1	-1
N#Cc1cnc(SCc2ccc(Cl)cc2)nc1N	0.28
CC(=O)N[C@H]1[C@@H](OCc2ccccc2)O[C@@H]2COC(c3ccccc3)O[C@H]2[C@@H]1O (some centres not stated)	-0.18
Cc1cccc(NC(=O)c2ccc(Cl)cc2[N+](=O)[O-])n1	1
CC1(C)SC(c2ccc(C3NC(C(=O)O)C(C)(C)S3)cc2)NC1C(=O)O (configuration not stated)	-2.4
SMILES	Dicer processing
CN(C)c1ccc(-c2nc3cc(N)ccc3o2)cc1	3.4*
CC(=O)Nc1ccc(C(F)(F)F)cc1[N+](=O)[O-]	0.37
COc1cc(C2CC(=O)Nc3nc(N)[nH]c(=O)c32)ccc1OCc1ccccc1F (configuration not stated)	0.01
Cc1cc(C)nc(SCC(=O)Nc2ncc3c(n2)CCCC3=O)n1	-0.46
CC(C)Sc1nc(N2CCCC2)c2c(c1C#N)CC(C)(C)OC2	-0.59
CC1(C)CC(=O)c2sc(NC(=O)c3ccc(C(C)(C)C)cc3)nc2C1	-0.36
O=C(Nc1ccc(Cl)cc1)N1CCOCC1	0.1
COc1ccc(C2C(C#N)=C(C)NC3=C2C(=O)CC(c2ccc(Cl)cc2)C3)cc1 (configuration not stated)	0.16
CC1(C)OC(=O)C(=Cc2ccc[nH]2)C(=O)O1	1.2
CCCc1nc(-c2ccc(-c3ccc(Cl)cc3)nc2OC)no1	-0.55
COc1cccc(C2Nc3c(C)cccc3-c3cc(C)nn32)c1O (configuration not stated)	4.9*
Cc1ccc(-c2nc3ccc(N)cc3[nH]2)cc1	3.1*
CCOC(=O)CC(=O)CSc1nc(C)c2cc(OCC)ccc2n1	0.05
N=C1C(=S)N(c2ccc(Cl)c(Cl)c2)C(=O)N1c1cccc2ccccc12	0.17
CCOC(=O)c1sc(NC(=O)C(CC)Sc2nc3ccccc3o2)nc1C (configuration not stated)	-0.28
O=C1NN=C(c2ccccc2)/C1=C1\SC(C(=O)c2cccs2)=NN1c1ccccc1	-3.5
Cc1ccc(Nc2nc(-c3ccccc3)cs2)nc1	2.1
FC(F)(F)c1cnc(SCc2c(Cl)cccc2Cl)c(Cl)c1	0.05
CC(C)OC(=O)CSC1=C(C#N)C(c2ccc(C(C)C)cc2)CC(=O)N1 (configuration not stated)	0.22
CC1=CC2CC1C1C(=O)N(c3ccc(C(F)(F)F)cc3)C(=O)C21 (configuration not stated)	-0.02
Cc1csc2c(SCC(O)C(F)(F)F)ncnc12 (configuration not stated)	0.91
Cc1coc(C)c1C(=O)CC1(O)C(=O)N(Cc2ccccc2)c2ccc(Br)cc21 (configuration not stated)	3.8*
Cc1cc(C)c2c(c1)-c1cc(C)nn1C(c1ccc(O)cc1O)N2 (configuration not stated)	1.4
CSc1nc2ccccc2c(=O)n1CC(=O)C(C)(C)C	1.5

Screens from PubChem.
